# The entries come from a sample that favours hits as a whole.
# STK33 inh – human STK33 kinase inhibition; ADP-Glo luminescence, MBP substrate; inhibition, % at 12.5 µM; 0.44% of 27,000 active; in the data active = inhibition above about 20%; inconclusive = no clear call, values can overlap the other calls
# Target sequence (Q9BYT3 whole entry, looked up): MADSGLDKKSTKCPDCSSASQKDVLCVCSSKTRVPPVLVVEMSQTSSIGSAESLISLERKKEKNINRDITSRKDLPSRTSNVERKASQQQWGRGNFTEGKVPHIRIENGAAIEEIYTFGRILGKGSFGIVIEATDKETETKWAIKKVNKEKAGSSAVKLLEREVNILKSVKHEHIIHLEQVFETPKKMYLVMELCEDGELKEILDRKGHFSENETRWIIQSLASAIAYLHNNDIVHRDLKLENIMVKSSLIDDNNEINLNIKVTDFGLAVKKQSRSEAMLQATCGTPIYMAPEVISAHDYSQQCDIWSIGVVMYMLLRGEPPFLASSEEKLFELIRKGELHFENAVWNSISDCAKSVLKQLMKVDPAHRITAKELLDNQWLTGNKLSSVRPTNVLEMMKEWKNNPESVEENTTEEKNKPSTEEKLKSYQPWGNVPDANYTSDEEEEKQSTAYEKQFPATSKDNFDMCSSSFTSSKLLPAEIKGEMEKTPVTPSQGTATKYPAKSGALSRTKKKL
# NOMO-1 viab – STK33 inhibitor candidate reducing NOMO-1 cell viability; NOMO-1 AML viability, CellTiter-Glo luminescence, 72 h; inhibition, % (test concentration not listed); 7.5% of 37,000 active; AID 2330; in the data active = inhibition above about 80%; inconclusive = no clear call, values can overlap the other calls
# PD-1 reversal – reversal of PD-1 mediated T-cell inhibition; primary human CD4 T cells, PD-L1 beads, CellTiter-Glo 96 h; activation, % (no concentration beside the values); 29,000 tested, under 10 active; call rule not given here;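 note: 0% = median vehicle wells and 100% = positive control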
# * marks the source's active call; other numbers are inactive results; ? = inconclusive; . = no result given; ! = a repeat was not active.
SMILES,STK33 inh,NOMO-1 viab,PD-1 reversal
CS(=O)(=O)N(CC(=O)O)c1cc(Cl)c(Cl)cc1Cl,-3,-7,.
COc1ccc(CN(C)C[C@@H]2Oc3c(NC(=O)Nc4ccc(OC)cc4)cccc3C(=O)N([C@H](C)CO)C[C@@H]2C)cc1,.,5,.
O=C(CSc1nc(Nc2ccccc2)nc(N2CCOCC2)n1)Nc1ccccc1Cl,4,13,1
Cc1ccc(S(=O)(=O)N(C)C[C@@H]2Oc3ccc(NC(=O)Nc4ccc(C(F)(F)F)cc4)cc3C(=O)N([C@@H](C)CO)C[C@@H]2C)cc1,3,83*,-1
COc1cc(/C=C/C(=O)NCC(O)c2ccc(O)cc2)ccc1O (stereo unspecified),-3,.,.
C[C@H]1CN([C@@H](C)CO)C(=O)c2cccc(NC(=O)Nc3ccc(C(F)(F)F)cc3)c2O[C@@H]1CN(C)CC1CCCCC1,.,82*,.
CS(=O)(=O)N(CC(=O)Nc1cc(Cl)ccc1Oc1ccccc1)c1ccccc1Br,4,46,-3
C[C@@H]1CN([C@@H](C)CO)C(=O)Cc2cc(NC(=O)Cc3cn(C)c4ccccc34)ccc2O[C@@H]1CN(C)Cc1ccc(-c2ccccc2)cc1,2,40,-3
COc1ccc(NC(=O)c2cc(-c3ccccn3)nc3c(C)cc(C)cc23)c([N+](=O)[O-])c1,0,68,.
Cc1ccc(S(=O)(=O)Nc2cccc3c2O[C@H](CN(C)C(=O)Nc2ccc(C(F)(F)F)cc2)[C@H](C)CN([C@H](C)CO)C3=O)cc1,.,90*,-4
C[C@@H]1CN([C@H](C)CO)C(=O)c2cccc(NC(=O)C3CC3)c2O[C@@H]1CN(C)Cc1ccc(Oc2ccccc2)cc1,.,2,.
COc1ccc(-n2c(SCC(=O)Nc3ccccc3C(F)(F)F)nnc2-c2ccccc2)cc1,1,5,1
CC(C)(C)Nc1nc(SCC(N)=O)nc(N2CCOCC2)n1,1,-23,4
C=C1C(=O)O[C@@H]2/C=C(/C)[C@H](O)CC(=O)[C@](C)(O)C[C@@H](OC(=O)/C(C)=C/C)[C@@H]12,0,.,.
C[C@@H]1CN([C@@H](C)CO)C(=O)c2cccc(NC(=O)Nc3ccc4c(c3)OCO4)c2O[C@@H]1CN(C)Cc1ccc(C(F)(F)F)cc1,.,82*,1
C[C@H](CO)N1C[C@H](C)[C@H](CN(C)S(=O)(=O)c2cccs2)Oc2ccc(NC(=O)Nc3ccc(C(F)(F)F)cc3)cc2CC1=O,4,123*,.
C/C=C/[C@H](CC(=O)N(CCO)Cc1ccccc1)[Si](C)(C)c1ccc(OC)cc1,14,.,.
Cc1cc2c(c(=O)n1CC1CCCO1)C(c1cccs1)C(C#N)=C(N)O2 (stereo unspecified),.,11,0
C[C@H](CO)N1C[C@H](C)[C@H](CN(C)Cc2ccncc2)Oc2ccc(NC(=O)Nc3ccc(C(F)(F)F)cc3)cc2C1=O,.,86*,0
COCCOC(=O)N1C(=O)[C@@]2(c3cc(C#CC4(O)CCCCCC4)ccc31)[C@H](c1ccc(O)cc1)N1[C@H](c3ccccc3)[C@H](c3ccccc3)OC(=O)[C@H]1[C@@H]2C(N)=O,1,.,.
CCOC(=O)C(C)Oc1cc(O)c2c(=O)cc(-c3ccccc3)oc2c1 (stereo unspecified),1,70,3
O=C(CN(CCO)C(=O)c1ccc(Cl)cc1)Nc1ccc(F)cc1,-3,-22,0
C[C@H](CO)N1C[C@H](C)[C@@H](CN(C)Cc2ccc(C(F)(F)F)cc2)Oc2c(NC(=O)Nc3ccc(F)cc3)cccc2C1=O,.,113*,-2
COc1ccccc1NC(=O)COc1ccc(C(=O)O)cc1OC,3,-22,1
C[C@@H]1CN([C@@H](C)CO)C(=O)Cc2cc(NC(=O)Nc3ccc(C(F)(F)F)cc3)ccc2O[C@@H]1CN(C)CC1CCCCC1,0,104*,2
SMILES,STK33 inh,NOMO-1 viab,PD-1 reversal
COc1ccc(NC(=O)Nc2ccc3c(c2)C(=O)N([C@H](C)CO)C[C@@H](C)[C@@H](CN(C)Cc2ccc(-c4ccccc4)cc2)O3)cc1,.,94*,.
Cc1cc(OCC(=O)Nc2ccc(O)c(-c3nc4ccccc4s3)c2)ccc1Cl,0,56,.
COC(=O)C1=C(C)NC(C)=C(C(=O)OCCCN2CCC(c3ccccc3)(c3ccccc3)CC2)C1c1cccc([N+](=O)[O-])c1 (stereo unspecified),18,120*,.
Cc1cccc(NC(=O)CNS(=O)(=O)c2ccc(Br)cc2)c1C,0,2,-1
CC(=O)c1c(C)nn(CC(O)COc2ccc3c(c2)CCC3)c1C (stereo unspecified),0,55,-2
Cc1cc(C)c(OC(=O)/C=C/c2cccs2)c(C)c1,.,13,-1
C[C@H](CO)N1C[C@H](C)[C@@H](CN(C)C(=O)Nc2ccc(C(F)(F)F)cc2)Oc2c(NC(=O)c3ccc(-c4nccs4)cc3)cccc2C1=O,.,23,-1
Cc1ccc(S(=O)(=O)N2CCN(C(=O)CSc3nnc4sc5ccccc5n34)CC2)cc1,-3,23,-1
O=c1cc(-c2ccc(O)c(O)c2)oc2cc(O)cc(O)c12,78*,76,.
COc1ccc(NC(=O)Nc2ccc3c(c2)CC(=O)N([C@@H](C)CO)C[C@H](C)[C@@H](CN(C)Cc2ccc(C(=O)Nc4ccccc4N)cc2)O3)cc1,.,23,-2
COc1cc2ncnc(Nc3cccc(O)c3)c2cc1OC,43*,-4,-1
CC(C)Nc1nc(Oc2ccc(=O)[nH]n2)nc(N(C)C)n1,0,8,1
Cc1nc(CSc2nc3sc(C)c(C)c3c(=O)n2-c2ccccc2)cs1,-3,5,1
C[C@H]1CN([C@@H](C)CO)C(=O)c2cccc(NC(=O)Nc3ccc(F)cc3)c2O[C@H]1CN(C)Cc1ccc(Cl)c(Cl)c1,.,41,-1
O=C(Nc1sc2c(c1C(=O)NCc1ccco1)CCCC2)c1ccc([N+](=O)[O-])cc1,1,15,1
COCCC(=O)C1=CSC2=C(C(=O)CC(C)(C)C2)C1c1ccncc1 (stereo unspecified),.,46,-2
Cc1cc(C)c2nc(-c3ccccn3)cc(C(=O)NCc3ccc(S(N)(=O)=O)cc3)c2c1,6,113*,.
C[C@@H]1CN([C@H](C)CO)C(=O)c2cccc(NC(=O)C3CCCCC3)c2O[C@H]1CN(C)CC1CCCCC1,.,111*,-5
C[C@H]1CN([C@@H](C)CO)C(=O)c2cc(N(C)C)ccc2O[C@@H]1CN(C)Cc1ccc(Cl)c(Cl)c1,4,46,0
Cc1nn(CC(O)COc2ccc3c(c2)CCC3)c(C)c1Br (stereo unspecified),1,96*,-5
CC(C)N1CC=C2C(C1)C(c1ccccc1)C(C#N)=C(N)C2(C#N)C#N (stereo unspecified),.,47,0
Oc1c(C(Nc2ccccn2)c2c(F)cccc2Cl)cc(Cl)c2cccnc12 (stereo unspecified),0,108*,.
COc1ccc(C)cc1S(=O)(=O)N1CCCC(C(=O)Nc2ccccc2)C1 (stereo unspecified),0,5,4
C[C@@H]1CN([C@H](C)CO)C(=O)c2cccc(NC(=O)Nc3ccccc3)c2O[C@@H]1CN(C)C(=O)Nc1cccc2ccccc12,.,105*,0
Cc1ccc(S(=O)(=O)N(C)C[C@H]2Oc3ccc(NC(=O)Nc4ccc(C(F)(F)F)cc4)cc3C(=O)N([C@@H](C)CO)C[C@H]2C)cc1,5,119*,-2
C[C@H]1CN([C@@H](C)CO)C(=O)c2cccc(NC(=O)Nc3ccc(C(F)(F)F)cc3)c2O[C@H]1CN(C)C(=O)Nc1ccc(F)cc1,.,?,-5
CCOC(=O)c1c(NC(=O)c2ccc(C)c(S(=O)(=O)N3CCCCCC3)c2)sc2c1CCC2,0,.,.

# Assay outcomes from PubChem BioAssay.
